This is a sample that favours compounds with a hit; in the whole collection about 18% have one here.
RORgamma inh – blocks mouse ROR gamma transcriptional activity. P51450. Drosophila S2 Gal4-RORgamma UAS-luciferase reporter, 20 h. Potency, µM (doses to about 53.6 µM), actives largely listed as inhibitors. actives 5.4% (n = 310,000); further: nearly all actives have a fitted effect of over 60% in size
Target sequence (P51450 whole entry, looked up, the tested form may be a part): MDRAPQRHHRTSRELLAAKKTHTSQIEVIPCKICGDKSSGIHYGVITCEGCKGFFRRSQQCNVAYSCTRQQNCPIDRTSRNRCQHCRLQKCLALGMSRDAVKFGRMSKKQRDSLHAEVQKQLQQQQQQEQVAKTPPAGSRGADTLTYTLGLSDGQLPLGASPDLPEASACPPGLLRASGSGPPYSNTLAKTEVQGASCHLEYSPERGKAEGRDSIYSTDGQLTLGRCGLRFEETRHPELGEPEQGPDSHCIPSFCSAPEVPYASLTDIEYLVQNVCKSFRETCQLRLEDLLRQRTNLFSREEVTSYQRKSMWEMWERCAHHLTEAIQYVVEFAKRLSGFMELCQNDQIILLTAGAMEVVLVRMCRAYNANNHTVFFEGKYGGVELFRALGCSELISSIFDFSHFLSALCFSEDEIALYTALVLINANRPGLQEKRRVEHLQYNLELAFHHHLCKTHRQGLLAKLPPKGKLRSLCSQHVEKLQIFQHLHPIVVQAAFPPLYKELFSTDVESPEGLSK
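Using a luciferase readout, inhibitors were identified by reduced reporter activity in Drosophila cells coexpressing a copper-inducible Gal4–ROR gamma fusion and UAS-driven Photinus luciferase, incubated 20 hr after 700 uM copper sulfate.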
TDP1 cell noCPT – qHTS for Inhibitors of human tyrosyl-DNA phosphodiesterase 1 (TDP1): qHTS in cells in absence of CPT; DT40 Tdp1-/- hTDP1 cells, no CPT, ATP luminescence, 48 h; Potency, µM (series often up to 46.2 µM), actives largely listed as inhibitors; actives 15% (n = 420,000); further: nearly all actives have a fitted effect of over 55% in size
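Readout: luminescence from CellTiter-Glo after 30 min in the dark at RT. Cells: DT40 Tdp1-/- with stable hTDP1, 400/well. Exposure: compounds alone, ≥48 hr, 37 °C.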
Gal4-VP16 FLuc – inhibits Gal4-VP16 luciferase reporter, ROR gamma counter-screen; Drosophila S2 Gal4-VP16 UAS-luciferase, luminescence, 20 h; Potency, µM (titrated, usually from 53.6 µM), usual class: inhibitors; actives 3.5% (n = 310,000); AID 2546;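 further: Gal4-VP16 expression switched on by copper sulfate through the metallothionein promoter; nearly all actives have a fitted effect of over 50% in size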
LDHA block – inhibitors of human lactate dehydrogenase A. P00338. purified LDHA, NADH/diaphorase-resazurin fluorescence; stronger effect = lower value. activity change, % (values are at about 110 or 230 µM). actives 0.15% (n = 480,000). AID 1347041; in the data active means activity change below about -30%; inconclusive means mostly about -25% to -30%
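LDH5 2 nM; NADH 0.06 mM, pyruvate 0.2 mM; 200 mM Tris pH 7.4, EDTA, Tween-20; 5 min RT. Detection: diaphorase 0.133 mg/mL + resazurin 37 µM, fluorescence ex540/em590 at 0 and 20 min; normalized to enzyme-free and DMSO wells.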
DT40 TDP1 CPT – growth inhibition of DT40 Tdp1-/-;hTDP1 cells with camptothecin (screen for TDP1 inhibitors). chicken DT40 Tdp1-/-;hTDP1 cells + 20 nM CPT, ATP luminescence, 48 h. Potency, µM (highest dose often 46.2 µM), most hits filed as inhibitors. actives 12% (n = 420,000); further: nearly all actives have a fitted effect of over 55% in size
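Chicken DT40 Tdp1-/- cells stably complemented with human TDP1 were seeded at 400 cells/well in medium containing 20 nM camptothecin, exposed to pin-transferred compounds, and grown at 37 °C for at least 48 hr. Viability was read as ATP luminescence.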
IL-1B inflam inh – inhibitors of inflammasome signaling (IL-1 beta secretion); THP-1 LPS/ATP IL-1B secretion, AlphaLISA, 16 h; stronger effect = lower value; actives 4.7% (n = 360,000); AID 743279; activity change, % at 57.5 µM; in the data active means activity change below about -50%; inconclusive means mostly about -30% to -49%
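THP-1 cells pretreated 1 hr with compounds (up to 57.5 uM final), then stimulated with LPS (250 ng/mL final) plus ATP (1.25 mM final); secreted IL-1B measured by AlphaLISA after 16 hr, decreased signal indicating inhibition.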
Numbers stand for hits; 0 = inactive; ? = inconclusive; - = not tested or not shown; [ ] = another dose, or the depositor's remark. Unless noted, the call rests on the fitted dose curve; in most records, active means well fitted curve in the direction sought with a large enough effect; inconclusive means small, poorly fitted or top-dose-only effect, or another doubt; inactive means no such curve, though single readings can be large; an effect the other way counts as inactive or inconclusive.

SMILES | RORgamma inh | TDP1 cell noCPT | Gal4-VP16 FLuc | LDHA block | DT40 TDP1 CPT | IL-1B inflam inh
Cc1ccc(OCC(=O)Nc2ccc3c(c2)nc(CCn2nc(C)cc2C)n3C)cc1 | - | - | - | 0 | - | -
NC(=S)c1ccc(C(F)(F)F)cc1 | - | - | - | 0 | - | -
CCCOc1cccc(C2c3c(-c4c(C)cc(C)cc4O)n[nH]c3C(=O)N2CCO)c1 (stereo not given) | - | - | - | 0 | - | -
COc1nc2ccccc2nc1N1CCC(C(=O)Nc2cc(C)cc(C)c2)CC1 | - | - | - | 0 | - | -
Cc1cc(C)nc(N2CCC(C(=O)Nc3cccc(C(F)(F)F)c3)CC2)n1 | 0 | 23µM | 0 | 0 | ? | 0
COCc1ccccc1C(=O)NCCC(C)C | - | - | - | 0 | - | -
CCCS(=O)(=O)c1nc(S(=O)(=O)c2ccc(C)cc2)c(N2CCc3ccccc3C2)s1 | 8.91µM | ? | ? | 0 | ? | 0
CCOC(=O)C1CCN(c2c(C(=O)c3ccc(OCC)cc3)cnc3ccc(OC)cc23)CC1 | - | 20.6µM | - | 0 | 23.1µM | -
Cc1ccccc1-c1csc(C(O)(c2ccccc2)C(F)(F)F)n1 (stereo not given) | - | ? | - | 0 | ? | 0
Cc1ccccc1S(=O)(=O)N1CCC(n2c(CC(C)C)nc3cccnc32)CC1 | - | - | - | 0 | - | -
COc1cccc(NC(=O)CN(c2ccccc2OC)S(=O)(=O)c2cccs2)c1 | - | 20.6µM | - | 0 | ? | 0
O=C(CCc1cc(Cl)no1)N(CCS(=O)(=O)N1CCCCC1)Cc1cccnc1 | - | - | - | 0 | - | -
COc1ccc(C(=O)c2c(N)sc3c2CCN(C(=O)OC(C)(C)C)C3)cc1 | 0 | 0 | 0 | 0 | 14.6µM | -
Cc1ccc(CN(Cc2ccco2)C(=O)COc2ccc(Cl)cc2Cl)cc1 | - | 18µM | - | 0 | ? | -
COc1ccc(-c2cc(C(=O)NNC(=O)c3csc(N4CCOCC4)n3)c3ccccc3n2)cc1OC | - | 16µM | - | 0 | 21µM | 0
CC(=Nc1ccccc1C(F)(F)F)c1ccncc1 | 0 | 0 | 0 | 0 | 0 | 0
CS(=O)(=O)c1ccc(C(=O)OC2CCOC2=O)cc1[N+](=O)[O-] (stereo not given) | 4.5µM | ? | ? | 0 | ? | ?
Cc1cc(C)n(-c2ccc(C(=O)N3CCN(S(=O)(=O)c4cccc(Br)c4)CC3)cc2)n1 | - | 20.6µM | - | 0 | 20.6µM | 0
COc1cc(NC(=O)c2nc3ccccc3nc2OC)cc(OC)c1 | - | - | - | 0 | - | -
CCc1ccccc1S(=O)(=O)Cc1ccc(C(=O)NCc2cccs2)o1 | 0 | ? | 0 | 0 | 18µM | 0
COc1cccc(NC(=S)N(CCN(C)C)Cc2cccs2)c1 | 0 | 0 | 0 | 0 | 0 | 0
COC(=O)c1c(NC(=O)CC2SC(N)=NC2=O)sc2c1CCC(C)C2 (stereo not given) | ? | ? | 0 | 0 | 0 | ?
CNc1cc(-n2nc(C)cc2-c2ccccc2)ncn1 | 0 | 0 | 0 | 0 | 0 | 0
COc1ccc(-c2cn3cccnc3n2)cc1NC(=O)c1ccc(Br)o1 | 0 | ? | 0 | 0 | 16µM | -54
C=CCn1c(SCc2coc(-c3ccc(Cl)cc3)n2)nnc1C1CCS(=O)(=O)C1 (stereo not given) | - | - | - | 0 | - | -
SMILES | RORgamma inh | TDP1 cell noCPT | Gal4-VP16 FLuc | LDHA block | DT40 TDP1 CPT | IL-1B inflam inh
Cc1nc(C)c(C(=O)N/N=C/c2cc(Br)ccc2O)s1 | 3.16µM | 3.66µM | 7.94µM | 0 | 4.61µM | 0
CN1/C(=C\C(=O)c2cccs2)C(C)(C)c2ccccc21 | ? | 0 | ? | 0 | 0 | 0
CCC(C)(CCNC(=O)Cc1ccccc1)c1ccccc1OC (stereo not given) | 0 | ? | 0 | 0 | 23µM | ?
Cc1cc(C(=O)N2CCN(c3ccc(C(F)(F)F)cn3)CC2)c(C)o1 | ? | 10µM | 0 | 0 | ? | 0
CN(C(=O)c1ccc(F)cc1)C1CCCCC1 | - | - | - | 0 | - | -
CCc1ccc(C(=O)Nc2cccc3ncccc23)cc1 | - | - | - | 0 | - | -
CCN1c2ccccc2N(C)C1(C)c1ccccc1 (stereo not given) | 0 | 3.7µM | ? | 0 | 3.7µM | 0
Cc1cc(C(=O)OCC(=O)Nc2ccccc2Oc2ccccc2)c2ccccc2n1 | - | - | - | 0 | - | -
CCOC(=O)c1[nH]c(C)c(C(=O)Nc2ccc(F)cc2)c1C | 0 | 0 | 0 | 0 | 0 | 0
COCC(C)NC(=O)CSc1cc(C)c2cccc(C)c2n1 (stereo not given) | - | - | - | 0 | - | -
CCCCn1c(NCc2ccccn2)nc2ccccc21 | 7.08µM | 0 | 12.6µM | 0 | ? | 0
CSc1ccc(/C=N/NC(=O)c2ccccc2Cl)cc1 | 0 | 13µM | ? | 0 | 16.4µM | 0
O=C(Nc1ccon1)c1csc2c1CCCC2 | 0 | 0 | 0 | 0 | 0 | 0
Fc1ccc(-n2c(Cc3cccs3)n[nH]c2=S)cc1Cl | 14µM | 0 | 0 | 0 | 0 | 0
O=C1C=C(c2cccc(O)c2)C[C@@H](c2ccc(F)cc2)C1 | - | ? | - | 0 | 21µM | 0
CC(=O)N1CCOc2cc(S(=O)(=O)N3CCN(c4ccccc4)CC3)c(Cl)cc21 | 0 | 0 | 0 | 0 | 0 | 0
CCCn1c(-c2cccnc2Cl)nc2cc(Cl)c(Cl)cc21 | 0 | ? | 0 | 0 | 15µM | 0
Cc1cnc(NC(=O)c2cccs2)s1 | ? | 0 | ? | 0 | 0 | -99.1
O=C(O)CNC(=O)CC(F)(F)F | - | - | - | 0 | - | -
CN(CC(=O)NC1(C#N)CCCCC1)c1cccc(C#N)c1 | - | - | - | 0 | - | -
CC(=O)c1cccc(NC(=O)c2ccc3c(c2)CCCC3)c1 | 1.4µM | ? | 2.8µM | 0 | ? | ?
CCOc1ccc(NC(=O)Cn2nnc(-c3ccccc3F)n2)cc1 | 0[0.365 µM] | ? | - | 0 | 21µM | 0
CCOC(=O)Cc1csc(SCC(=O)c2c(N)n(CC(C)C)c(=O)n(C)c2=O)n1 | ? | 10.3µM | 10µM | 0 | 9.2µM | 0
O=C(NC1CCCC1)c1ccc(CSc2nc3cccnc3n2Cc2ccc(F)cc2)cc1 | - | 0 | - | 0 | 0 | -
CC(=O)c1c(N2CCOCC2)[nH]c(-c2ccccc2)nc1=S | 1.12µM | ? | 5.01µM | 0 | 16.4µM | 0
Cc1c(Cl)cccc1-n1ncc(C(=O)N2CCOCC2)c1C1CCN(C(=O)OC(C)(C)C)CC1 | - | 0 | - | 0 | ? | -
COc1ccc(-c2csc3ncnc(NCCCO)c23)cc1 | 0 | 8.2µM | 0 | 0 | ? | ?

Screening data from PubChem.
